For 6 compounds, growth results are on record in PubChem BioAssay (NCI).

About 83,000 compounds went through this panel and 20% of them were active in at least one assay; those are over-represented in the sample as a whole.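 A percent growth of 40 corresponds to 60% growth inhibition; 0 means no net growth; -100 means all cells died. Active threshold: below 10.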 A number with no mark means an inactive call. The source made the active and inactive calls.

In this experiment the test system is HL-60(TB) leukemia. In words: NCI-60 one-dose screen, 48 h (100 = growth as untreated, 0 = no growth, -100 = all killed). To be noted: 10 µM unless noted.
Regarding `Cc1ccc(S(=O)(=O)NCCCNc2nc(Nc3ccc(N4CCN(C)CC4)cc3)nc3ccsc23)cc1`, the growth is -50.9% (active).

As to `CCN(CC)c1cn(-c2ccc(S(N)(=O)=O)cc2)nn1`, the growth was 105%.

For `CC1(COc2ccc3ncc(C#Cc4cncc(C(=O)Nc5cccc(C(F)(F)F)c5)c4)n3n2)COC1`, the growth is 39.9%.

As to `COc1cc(/C=C/C(=O)c2ccccc2)ccc1Oc1nc(NCCO)nc(N2CCOCC2)n1`, the growth was 81.6%.

Turning to `O=c1c2cc(-c3ccc(F)cc3F)ccc2n(O)c(=O)n1-c1cccc(C(F)(F)F)c1`, the growth is -50.2% (active).

In the case of `N#Cc1cccc(CN2CCC3=C(C2)C(=O)N(Cc2ccc(Cl)cc2)C2=NCCN23)c1`, the growth is 16.2%.
